Experimental data reported in PubChem BioAssay AID2102 (Southern Research Specialized Biocontainment Screening …, 2009).
The campaign covered roughly 1,100 compounds. About 210 (19%) were called active. The list is a sample of the results. Measured potencies and affinities stand elsewhere. A number with no mark means an inactive call. How the calls were made is not given here.

experiment: host cell cytotoxicity, dose response, cytotoxicity control for SV40 T antigen inhibitor project, selected hits (AID 2102); conditions: Host cell viability cytotoxicity counter-screen; series mostly up to 50 µM; viability: at the top concentration;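 further: cells exposed to compounds for 72 hours; 100% = mean of untreated cell control wells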

SMILES	viability
CNC(=O)c1ccc(-c2sc3nc(N4CCOCC4)c4c(c3c2N)CC(C)(C)OC4)o1	92.8%
CN1CC(C(=O)O)Cc2c1ccc1ccccc21 (configuration not stated)	108%
COc1cc(C(=O)Nc2ccc(O)cc2)ccc1OC(C)=O	102%
CN(C)c1ccc(NC(N)=S)cc1	99.6%
COc1cc(/C=N/NC(=O)c2cccc(S(=O)(=O)N3CCCC3)c2)ccc1O	108%
Cc1nc(-c2ccc(O)c(O)c2)cs1	103%
Cc1ccc(S(=O)(=O)Nc2nc(C)cc(N/N=C/c3ccc(O)cc3)n2)cc1	88.8%
CCOc1cc(/C=C2\SC(=O)N=C2N)ccc1O	109%
Nc1nc2ccc(N3CCOCC3)cc2s1	109%
COc1cc(C(=O)Nc2ccc(N(C)C)cc2)cc(OC)c1OC	99.2%
Oc1ccc(-c2csc(Nc3ccccn3)n2)cc1O	113%
CN(C)c1ccc(Nc2nc(-c3cccnc3)cs2)cc1	91.9%
CC(=O)c1cccc(S(=O)(=O)N2CCCC(c3nc(-c4ccc(C)o4)no3)C2)c1 (configuration not stated)	86.5%
CC(C)c1ccc(S(=O)(=O)N2CCN(CCC(=O)Nc3ccc(N(C)C)cc3)CC2)cc1	84.7%
Cc1cc(C)nc(SCc2cc(=O)c(OC(=O)c3ccc(S(=O)(=O)N4CCCC4)cc3)co2)n1	83.3%
Nc1nc(-c2ccco2)cs1	116%

SMILES	viability
Cc1ccsc1/C=N/n1c(-c2cccnc2)n[nH]c1=S	86.5%
COc1cc(/C=N/NC(=O)c2ccoc2C)cc(OC)c1O	92.3%
O=C(CCN1C(=O)/C(=C\c2ccco2)SC1=S)Nc1ccc(C(=O)O)c(O)c1	107%
O=C(CCN1C(=O)/C(=C/c2ccco2)SC1=S)Nc1ccc(C(=O)O)c(O)c1	98.7%
COc1cc(/C=N/NC(=O)CSc2ccccn2)ccc1O	97.3%
Cc1ccc(NC(=O)CN2C(=O)N/C(=C\c3cccn3-c3cccc(C(=O)O)c3)C2=O)cc1	105%
CN(C)c1ccc(N2C(=O)CC(Nc3ccc(N4CCOCC4)cc3)C2=O)cc1 (configuration not stated)	111%
Oc1ccc(/C=N/Nc2nccnc2Cl)cc1	88.3%
Cc1cc(O)ccc1N/C=C1\CCCC1=O	106%
CC1(C)N([O-])c2cc([N+](=O)[O-])ccc2[N+]1=O	105%
O=c1c2c([N+](=O)[O-])cc([N+](=O)[O-])cc2sn1Cc1ccccc1	90%
Cn1c(SCC(=O)c2ccc(O)c(O)c2)nnc1-c1cccs1	103%
O=c1cc(-c2ccc(Br)cc2)[nH][nH]1	106%
O=C(NC(=S)Nc1ccc(O)cc1)c1ccccc1Cl	112%
COc1cc(/C=N/Nc2nc3ccccc3[nH]2)cc(OC)c1O	86.2%
Nc1ccc2nc(CCCCCCCCc3nc4ccc(N)cc4[nH]3)[nH]c2c1	91%
